A selection: hits, their analogues and other compounds. The true share with any hit is near 4.5%.
GDH-TPI counter-1 – inhibits GDH-TPI coupling enzymes, artifact for Mtb FBA screen | GDH-TPI coupled enzyme counterscreen, NADH absorbance | inhibition, % at 4.8 µM | hit rate 1.2% among 360,000 | AID 588335; in the data active means inhibition above about 30%;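 further: 0% = DMSO wells and 100% = wells lacking the enzyme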
FBA Mtb inh – inhibitors of M. tuberculosis fructose-bisphosphate aldolase. inhibition, % at 1 µM. AID 588726. hit rate 2.3% among 360,000. purified M. tuberculosis FBA, fluorescence read-out. P9WQA3;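 further: 0% = vehicle and 100% = reference inhibitor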
Target sequence (P9WQA3 whole entry, looked up): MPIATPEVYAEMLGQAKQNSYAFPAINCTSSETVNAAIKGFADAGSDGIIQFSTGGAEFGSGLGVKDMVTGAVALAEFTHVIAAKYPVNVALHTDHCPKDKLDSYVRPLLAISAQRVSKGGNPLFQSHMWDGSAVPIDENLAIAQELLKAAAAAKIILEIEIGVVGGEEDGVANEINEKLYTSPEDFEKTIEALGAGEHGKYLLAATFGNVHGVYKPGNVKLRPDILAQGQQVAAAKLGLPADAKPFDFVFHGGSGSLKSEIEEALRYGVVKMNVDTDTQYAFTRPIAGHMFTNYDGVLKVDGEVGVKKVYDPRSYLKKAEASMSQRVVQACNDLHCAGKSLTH
PrP 5UTR inh – suppresses PrP 5' UTR mRNA reporter expression; inhibition, % (concentration not given with the values); cell-based PrP 5' UTR mRNA reporter, plate reader; hit rate 0.35% among 340,000; in the data active means inhibition above about 52%; further: 0 = median of the neutral control wells
PrPC TRFRET – inhibitors of human cell surface prion protein PrPC; P04156; TR-FRET read-out; inhibition, % at 13.8 µM; hit rate 0.43% among 370,000; AID 720596; in the data active means inhibition above about 24%; further: 0% = median of the test wells and 100% = reference compound wells
PfHsp40 rescue – restores yeast growth despite PfHsp40 toxicity; S. cerevisiae expressing PfHsp40, growth rescue, ATP luminescence; growth rescue, % at 12.5 µM; hit rate 0.68% among 340,000; AID 504582; in the data active means growth rescue above about 28%, passing the limit was not always enough;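 further: yeast W303a lacking pdr1 and pdr3 grown in galactose medium; growth measured after three days at 30 °C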
BJeLR lethal – kills HRASV12-expressing BJeLR cells; BJeLR (HRASV12) viability, CellTiter-Glo ATP luminescence, 48 h; inhibition, % (no concentration beside the values); hit rate 0.17% among 300,000; AID 1554; in the data active means inhibition above about 50%
Mtb FBA confirm – Mtb FBA inhibition, confirmed; shares compounds with FBA Mtb inh; purified M. tuberculosis FBA, fluorescence read-out; inhibition, % at 1 µM; hit rate 78% among 5,600; AID 651616;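 further: 0% = vehicle wells and 100% = reference inhibitor wells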
GDH-TPI counter-2 – GDH-TPI inhibition counter-screen for FBA inhibitors | shares compounds with FBA Mtb inh | GDH-TPI coupled enzyme counterscreen, fluorescence | inhibition, % at 1 µM | hit rate 81% among 5,600 | AID 652141; in the data active means inhibition above about 10%
The depositor's hits bear a star. Unless noted, no stated cut-off is given here; in the data, active means inhibition above about 27%; inactive means the rest.

`C=CCn1c(SCC(=O)N(CC)C2CCS(=O)(=O)C2)nc2cc(C(=O)O)ccc2c1=O` (stereo not given) gave GDH-TPI counter-1 5, FBA Mtb inh 32*, PrP 5UTR inh 1, PrPC TRFRET 2, PfHsp40 rescue 1, Mtb FBA confirm 111* and GDH-TPI counter-2 89*.
For CSc1ccc(/C=C(\C#N)C(=O)NC2CCCCC2C)cc1 (stereo not given) the results were GDH-TPI counter-1 20, FBA Mtb inh 3, PrP 5UTR inh -14, PrPC TRFRET -4, PfHsp40 rescue 0 and BJeLR lethal -3.
Screening COc1ccc(CNC(=O)c2sc(=O)n(Cc3cc(Cl)ccc3OC)c2C)cc1 returned GDH-TPI counter-1 12, FBA Mtb inh 5 and PrPC TRFRET -5.
For COc1ccc(C2Nc3ccccc3C(=O)N2NS(C)(=O)=O)cc1 (stereo not given) the results were GDH-TPI counter-1 7, FBA Mtb inh 27*, PrP 5UTR inh -1, PrPC TRFRET 4, PfHsp40 rescue -1, BJeLR lethal 12, Mtb FBA confirm 105* and GDH-TPI counter-2 108*.
`Cc1ccc2nc(-c3ccsc3)c(NC3CCCC3)n2c1` gave GDH-TPI counter-1 9, FBA Mtb inh 28*, PrP 5UTR inh -20, PrPC TRFRET -3, PfHsp40 rescue 0, BJeLR lethal -1, Mtb FBA confirm 18 and GDH-TPI counter-2 14*.
Screening O=c1c2c([nH]c3ccccc13)CCC2 returned GDH-TPI counter-1 6, FBA Mtb inh 4, PrP 5UTR inh -15, PrPC TRFRET -4, PfHsp40 rescue 1 and BJeLR lethal 3.
For COc1cc2cnc(C3=CCCCC3)cc2cc1OC the results were GDH-TPI counter-1 8, FBA Mtb inh 11, PrP 5UTR inh -10, PrPC TRFRET 8 and PfHsp40 rescue -1.
O=C(Nc1cccc2ccccc12)c1ccc([N+](=O)[O-])cc1 was read as GDH-TPI counter-1 4, FBA Mtb inh 0, PrP 5UTR inh -40, PrPC TRFRET -35, PfHsp40 rescue -1 and BJeLR lethal -5.
COCc1cc(C)nc(NC2CCCCC2)c1C#N was read as GDH-TPI counter-1 11, FBA Mtb inh 85*, PrP 5UTR inh -14, PrPC TRFRET 6, PfHsp40 rescue 0, Mtb FBA confirm 81* and GDH-TPI counter-2 67*.
CC(C)(C)c1cc(NC(=O)COC(=O)c2nccnc2N)n(-c2ccccc2)n1 was read as GDH-TPI counter-1 8, FBA Mtb inh 87*, PrP 5UTR inh -18, PrPC TRFRET -1, PfHsp40 rescue 0, BJeLR lethal -7, Mtb FBA confirm 47* and GDH-TPI counter-2 36*.
`CC1(C(=O)NCc2ccccc2)Cc2c(-c3ccc4c(c3)OCO4)ccnc2O1` (stereo not given) gave GDH-TPI counter-1 -12, FBA Mtb inh 69*, PrPC TRFRET 0, Mtb FBA confirm 109* and GDH-TPI counter-2 105*.
Screening COc1ccc(-c2nc3ncccn3c2Br)cc1 returned GDH-TPI counter-1 14, FBA Mtb inh 49*, PrP 5UTR inh -46, PrPC TRFRET -16, PfHsp40 rescue 1, BJeLR lethal -7, Mtb FBA confirm active and GDH-TPI counter-2 186*.
`O=C(O)c1cccc(S(=O)(=O)NCC(=O)N2CCN(c3ccccn3)CC2)c1` gave PrPC TRFRET 8.
`N=c1c(C(=O)NCc2ccc(F)cc2)cc2c(=O)n3ccccc3nc2n1Cc1cccnc1` gave GDH-TPI counter-1 11, FBA Mtb inh 102*, PrP 5UTR inh 7, PrPC TRFRET -7, PfHsp40 rescue -1, BJeLR lethal 2, Mtb FBA confirm 152* and GDH-TPI counter-2 116*.
O=C(NC1CCCCCC1)c1ccc2nc3cc(Cl)ccc3c(=O)n2c1 was read as GDH-TPI counter-1 7, FBA Mtb inh 3, PrP 5UTR inh -1, PrPC TRFRET 2, PfHsp40 rescue -1 and BJeLR lethal 12.
Screening COC(=O)C1CN(Cc2cn(Cc3ccc(OC)cc3)nn2)CCS(=O)(=O)N1Cc1ccc(F)cc1 (stereo not given) returned PrPC TRFRET 2.
CC(C)(C)NC(=O)CN(Cc1ccc2c(c1)OCO2)C(=O)CNC(=O)c1cccs1 was read as BJeLR lethal -2.
`C[C@@H]1ON(C)[C@H]2C[C@H]3c4[nH]c5c(-c6ccccc6F)cccc5c4CCN3C[C@@H]12` gave PrPC TRFRET -3.
Screening CCCCCCCCNS(=O)(=O)CC1NCc2cc(F)ccc21 (stereo not given) returned PrPC TRFRET -6.
`O=c1oc(Nc2cccc(Cl)c2)nc2ccccc12` gave GDH-TPI counter-1 -6, FBA Mtb inh 48*, PrP 5UTR inh -56, PrPC TRFRET -9, PfHsp40 rescue 1, BJeLR lethal 4, Mtb FBA confirm 34* and GDH-TPI counter-2 18*.
`COc1ccc(OC[C@@H](O)CN2CCC(C(O)(c3ccccc3)c3ccccc3)CC2)cc1` gave PrPC TRFRET -7.
Screening Cc1ccc(-c2nc3ncccc3o2)cc1NC(=O)CC(C)C returned GDH-TPI counter-1 -2, FBA Mtb inh 30*, PrP 5UTR inh 0, PrPC TRFRET 0, PfHsp40 rescue 0, BJeLR lethal -2, Mtb FBA confirm 5 and GDH-TPI counter-2 -7.
`O=C(Nc1ccc(Oc2ccccc2)cc1)C1CCCN1S(=O)(=O)c1cccc2cccnc12` (stereo not given) gave PrPC TRFRET 4.
`CCOC(=O)C1CCN(C(=O)c2cnn3c(C)cc(C)nc23)CC1` gave GDH-TPI counter-1 10, FBA Mtb inh 35*, PrP 5UTR inh -22, PrPC TRFRET 0, PfHsp40 rescue 1, BJeLR lethal 4, Mtb FBA confirm 76* and GDH-TPI counter-2 55*.
`O=C(COc1ccc2c3c(c(=O)oc2c1)CCC3)Nc1ccc(CCO)cc1` gave GDH-TPI counter-1 10, FBA Mtb inh 9, PrP 5UTR inh -26, PrPC TRFRET 0, PfHsp40 rescue 0 and BJeLR lethal 2.
`Cc1c(C)c2c(OCC(=O)NCc3ccncc3)cc3c(c2oc1=O)CCC(C)(C)O3` gave GDH-TPI counter-1 8, FBA Mtb inh 31*, PrP 5UTR inh -9, PrPC TRFRET -4, PfHsp40 rescue 0, BJeLR lethal 11, Mtb FBA confirm active and GDH-TPI counter-2 active.

Screening results from PubChem BioAssay.
